Source: publication PMC5540273 (PLoS ONE, 2017)

How the values were obtained:
Conditions in all cases: concentration: 1 μM, replicates: in singlicate; n = 1
PRKX = system: PRKX
PRP4 = system: PRP4
PYK2 = system: T1, PYK2
T1 construct: gene PTK2B

QSK = system: QSK
RAF1 = system: RAF1
RET = system: RET
RIOK1 = system: RIOK1
RIOK2 = system: RIOK2
RIOK3 = system: RIOK3
RIPK1 = system: RIPK1
RIPK2 = system: RIPK2
RIPK4 = system: RIPK4
RIPK5 = system: RIPK5
ROCK1 = system: ROCK1
ROCK2 = system: ROCK2
ROS1 = system: ROS1
[1] = system: RPS6KA4(Kin.Dom.1-N-terminal)
[2] = system: RPS6KA4(Kin.Dom.2-C-terminal)
[3] = system: RPS6KA5(Kin.Dom.1-N-terminal)
[4] = system: RPS6KA5(Kin.Dom.2-C-terminal)
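Further: KINOMEscan kinase panel screen.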

Row | SMILES | %Inh (PRKX) [%] | %Inh (PRP4) [%] | %Inh (PYK2) [%] | %Inh (QSK) [%] | %Inh (RAF1) [%] | %Inh (RET) [%] | %Inh (RIOK1) [%] | %Inh (RIOK2) [%] | %Inh (RIOK3) [%] | %Inh (RIPK1) [%] | %Inh (RIPK2) [%] | %Inh (RIPK4) [%] | %Inh (RIPK5) [%] | %Inh (ROCK1) [%] | %Inh (ROCK2) [%] | %Inh (ROS1) [%] | %Inh [1] [%] | %Inh [2] [%] | %Inh [3] [%] | %Inh [4] [%]
1 | O=C(Nc1n[nH]c2nc(-c3ccccc3)c(Cl)cc12)C1CC1 [SB-734909] | 0 | 0 | 0 | 38 | 30 | 0 | 7 | 41 | 7 | 55 | 0 | 10 | 16 | 24 | 6 | 0 | 0 | 0 | 0 | 0
2 | Nc1ncnc2c1ncn2-c1cccc(F)c1 [SKF-97560] | 0 | 0 | 6 | 13 | 14 | 1 | 38 | 19 | 49 | 22 | 100 | 29 | 26 | 38 | 28 | 4 | 0 | 45 | 0 | 3
3 | Cc1ccc(-c2ccc3c(ccc4sc5c(c43)NC[C@@H](C)N=C5N(C)C)n2)cn1 | 0 | 0 | 0 | 0 | 0 | 0 | 0 | 0 | 0 | 0 | 0 | 0 | 0 | 0 | 0 | 0 | 0 | 0 | 0 | 0
4 | Cc1ccccc1COc1cc(-n2cnc3cc(Cl)ccc32)sc1C(N)=O [GW813349] | 0 | 19 | 4 | 0 | 0 | 7 | 23 | 27 | 13 | 16 | 12 | 15 | 0 | 8 | 6 | 0 | 10 | 22 | 0 | 5
5 | COC(=O)c1c(-c2ccccc2)c2cc(C)ccc2c(=O)n1Cc1ccccc1 | 0 | 4 | 0 | 0 | 66 | 13 | 3 | 0 | 0 | 0 | 0 | 0 | 0 | 0 | 0 | 0 | 0 | 0 | 10 | 0
6 | COc1ccc(Nc2nccc(N3CCC(NS(=O)(=O)c4ccc(NC(C)=O)cc4)C3)n2)cc1 (centres unmarked) [GSK1379729] | 2 | 14 | 0 | 11 | 18 | 28 | 38 | 9 | 29 | 28 | 100 | 0 | 0 | 36 | 18 | 3 | 0 | 0 | 27 | 0
7 | COc1cc2ncn(-c3cc(OCc4ccncc4)c(C(N)=O)s3)c2cc1OC [GSK336313] | 7 | 20 | 0 | 0 | 7 | 4 | 31 | 6 | 12 | 46 | 13 | 22 | 1 | 0 | 0 | 28 | 19 | 0 | 4 | 4
8 | O=C(NCc1cccs1)c1cc(C(=O)c2c(Cl)cccc2Cl)c[nH]1 [GW823670] | 0 | 0 | 0 | 0 | 0 | 2 | 5 | 0 | 0 | 0 | 8 | 0 | 0 | 45 | 0 | 0 | 22 | 0 | 0 | 15
9 | CCC(=O)c1c(-c2ccccc2)c2cc(Cl)ccc2c(=O)n1Cc1cc(S(C)(=O)=O)n(CC(F)F)n1 | 1 | 6 | 0 | 0 | 6 | 0 | 0 | 13 | 25 | 1 | 2 | 0 | 18 | 0 | 0 | 0 | 0 | 0 | 0 | 0
10 | Nc1n[nH]c2nnc(-c3ccccc3)c(-c3ccccc3)c12 [GW554060] | 18 | 8 | 0 | 0 | 18 | 0 | 32 | 13 | 0 | 0 | 0 | 0 | 0 | 31 | 31 | 14 | 10 | 0 | 12 | 0
11 | COc1cc2nccc(Nc3ccc(OCc4ccc(NC(C)=O)cc4)cc3)c2cc1OC.Cl [GW440135] | 7 | 50 | 26 | 15 | 18 | 11 | 0 | 0 | 0 | 0 | 61 | 0 | 0 | 13 | 6 | 0 | 0 | 0 | 0 | 12
12 | COc1cccc(C2=C(Nc3cccc(C(=O)O)c3)C(=O)NC2=O)c1 [SB-390770] | 7 | 49 | 0 | 0 | 11 | 17 | 14 | 6 | 0 | 0 | 7 | 0 | 0 | 25 | 7 | 32 | 0 | 0 | 32 | 0
13 | Cc1cc(Nc2nc(-c3cccc(C)n3)nc3ccccc23)ccn1 [GW872411] | 0 | 0 | 14 | 0 | 0 | 0 | 0 | 0 | 0 | 0 | 14 | 0 | 0 | 27 | 0 | 0 | 2 | 0 | 0 | 16
14 | Cc1cccc(-c2nc(Nc3ccc4c(cnn4C)c3)c3ccccc3n2)n1 [GW876731] | 0 | 0 | 0 | 0 | 29 | 4 | 0 | 0 | 0 | 0 | 0 | 10 | 0 | 41 | 0 | 12 | 12 | 0 | 0 | 0
15 | CCc1ccc(-c2ccc3c(c2)-c2nn(C)cc2S(=O)(=O)N3C)cc1 | 0 | 27 | 0 | 0 | 19 | 16 | 15 | 0 | 0 | 12 | 0 | 0 | 0 | 0 | 0 | 0 | 0 | 0 | 0 | 0
16 | Cc1nnc(-c2ccc3ncn(-c4ccc(S(C)=O)cc4)c3c2)o1 (centres unmarked) | 3 | 0 | 12 | 0 | 0 | 7 | 6 | 11 | 20 | 4 | 19 | 0 | 0 | 0 | 16 | 0 | 0 | 0 | 3 | 4

Row | SMILES | %Inh (PRKX) [%] | %Inh (PRP4) [%] | %Inh (PYK2) [%] | %Inh (QSK) [%] | %Inh (RAF1) [%] | %Inh (RET) [%] | %Inh (RIOK1) [%] | %Inh (RIOK2) [%] | %Inh (RIOK3) [%] | %Inh (RIPK1) [%] | %Inh (RIPK2) [%] | %Inh (RIPK4) [%] | %Inh (RIPK5) [%] | %Inh (ROCK1) [%] | %Inh (ROCK2) [%] | %Inh (ROS1) [%] | %Inh [1] [%] | %Inh [2] [%] | %Inh [3] [%] | %Inh [4] [%]
17 | O=C1NC(=O)C(c2ccccc2)=C1Nc1cccc(O)c1 [SB-390534] | 0 | 0 | 12 | 9 | 13 | 0 | 0 | 0 | 0 | 0 | 8 | 1 | 26 | 0 | 0 | 24 | 0 | 7 | 0 | 0
18 | Cc1ccc(Oc2ccc(Nc3ncnc4cc[nH]c34)cc2C)cn1 | 2 | 46 | 9 | 13 | 5 | 8 | 100 | 0 | 24 | 0 | 8 | 36 | 14 | 0 | 0 | 11 | 0 | 1 | 16 | 2
19 | COc1cc2nccc(Nc3cccc(Oc4ccccc4)c3)c2cc1OC.Cl [GW284543] | 22 | 19 | 0 | 5 | 5 | 25 | 21 | 0 | 4 | 0 | 80 | 0 | 0 | 20 | 51 | 31 | 15 | 0 | 0 | 0
20 | CCCNC(=O)Nc1ccc(Oc2ncnc3ccn(C)c23)cc1 | 0 | 8 | 3 | 0 | 2 | 8 | 9 | 10 | 14 | 0 | 0 | 13 | 34 | 0 | 6 | 0 | 0 | 0 | 23 | 6
21 | Cl.c1ccc(Cn2cnc3cc(Nc4ncnc5ccccc45)ccc32)cc1 [GW272142] | 31 | 28 | 10 | 0 | 3 | 3 | 35 | 0 | 38 | 8 | 0 | 12 | 5 | 4 | 2 | 6 | 6 | 0 | 0 | 7
22 | O=C(Nc1n[nH]c2nc(-c3ccccc3)c(Br)cc12)C1CC1 [SB-708998] | 0 | 3 | 0 | 0 | 14 | 74 | 35 | 17 | 24 | 48 | 5 | 0 | 0 | 7 | 0 | 0 | 4 | 0 | 28 | 0
23 | COc1ccc(-c2cc3c(C)nc(N)nc3n([C@H]3CC[C@H](OCCO)CC3)c2=O)cn1 | 12 | 0 | 0 | 0 | 0 | 0 | 0 | 0 | 0 | 0 | 0 | 0 | 0 | 0 | 0 | 9 | 0 | 0 | 0 | 0
24 | COc1ccc(-c2cc3c(C)nc(N)nc3n([C@H]3CC[C@H](O)CC3)c2=O)cn1 | 0 | 0 | 0 | 0 | 0 | 0 | 0 | 0 | 0 | 0 | 0 | 0 | 0 | 0 | 0 | 0 | 5 | 0 | 0 | 0
25 | Nc1nc(-c2ccccc2F)c(-c2ccnc3ccccc23)s1 [GW560459] | 4 | 33 | 0 | 0 | 8 | 0 | 40 | 52 | 25 | 0 | 98 | 0 | 0 | 14 | 24 | 4 | 3 | 0 | 10 | 1
26 | CCC(=O)c1c(-c2ccccc2)c2cc(Cl)ccc2c(=O)n1Cc1ccc(C(=O)O)cc1 | 0 | 0 | 0 | 0 | 26 | 0 | 6 | 0 | 23 | 0 | 0 | 0 | 5 | 0 | 0 | 0 | 0 | 7 | 0 | 0
27 | Cc1cccc(-c2cc(-c3c[nH]nc3-c3ccccn3)ccn2)c1 [GW679395] | 12 | 22 | 0 | 3 | 3 | 48 | 6 | 0 | 0 | 0 | 36 | 12 | 6 | 0 | 10 | 0 | 1 | 0 | 0 | 37
28 | CCCC(=O)Nc1n[nH]c2ncc(-c3cccc4ccccc34)cc12 [SB-642057] | 12 | 26 | 0 | 13 | 9 | 33 | 19 | 0 | 0 | 0 | 28 | 36 | 10 | 0 | 3 | 0 | 14 | 0 | 16 | 0
29 | COc1ccc(-c2coc3ccc(-c4nnc(SCc5cccc(C#N)c5)o4)cc23)cc1 | 0 | 18 | 0 | 0 | 14 | 16 | 0 | 5 | 11 | 0 | 12 | 16 | 12 | 0 | 24 | 18 | 0 | 13 | 29 | 0
30 | CCS(=O)c1ccc(-c2coc3ccc(-c4nnc(C)o4)cc23)cc1 (centres unmarked) | 0 | 21 | 0 | 0 | 0 | 0 | 0 | 15 | 0 | 1 | 0 | 7 | 0 | 0 | 28 | 15 | 24 | 11 | 2 | 0
31 | CCS(=O)(=O)c1ccc(OC)c(Nc2ncc(-c3ccc(F)cc3)o2)c1.Cl [GW591947] | 0 | 16 | 11 | 0 | 9 | 13 | 22 | 0 | 29 | 10 | 19 | 0 | 0 | 20 | 16 | 0 | 25 | 0 | 27 | 0
